# Compound activity (PubChem BioAssay)
# Hsp90 Hop PPI: changes Hsp90-Hop TPR2A binding signal, up or down; AlphaScreen TPR2A-His6 binding biotin-Hsp90 C-terminal peptide; Potency, µM (doses to about 57 µM), for the others: at the highest dose activity change, negative = inhibition; hit rate 0.44% among 71,000; AID 595; active means well fitted curve in either direction with a large enough effect; inconclusive means small, poorly fitted or top-dose-only effect, or another doubt; further: potency means the concentration at half of the fitted maximal effect; on the % scale 0 is the no-effect control and ±100 the full control effect
# Tau filament bind: tau filament binding; P10636; hit rate 2% among 71,000; recombinant tau filaments, thioflavin S fluorescence, 15 h; filaments grown with octadecylsulfate alongside compound; Potency, µM (top dose mostly 57.1 µM), for inactives: at the highest dose activity change, negative = inhibition;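 further: potency means the concentration at half of the fitted maximal effect; on the % scale 0 is the no-effect control and ±100 the full control effect; actives lower thioflavin S fluorescence by blocking filaments or displacing dye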
#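 Thioflavine S fluorescence (ex 450, em 510 nm) reports filaments formed from 1 uM human tau plus 30 uM ODS over 15 h at 37 C (10 mM HEPES pH 7.4, 100 mM NaCl, 5 mM DTT); compounds displacing dye or blocking filaments lower signal.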
# DNA Pol III inh: inhibitors of bacterial DNA polymerase III holoenzyme; reconstituted DNA polymerase III holoenzyme replication, biochemical; Potency, µM (doses to about 57.1 µM), for the others: at the highest dose activity change, negative = inhibition; hit rate 0.25% among 71,000; AID 603; further: potency means the concentration at half of the fitted maximal effect; on the % scale 0 is the no-effect control and ±100 the full control effect
#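 Reconstituted *E. coli* holoenzyme (0.35 nM Pol III, 1 nM beta, 154 nM SSB, 2 nM primase) was preincubated with compound for 15 min at RT. Synthesis on 1.4 nM ssM13Gori ran 35 min, then was stopped with PicoGreen/EDTA and read as dsDNA fluorescence.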
# BRCT inh red: BRCT-phosphoprotein interaction inhibition (red fluorophore) | P38398 | BRCT-phosphopeptide binding, red fluorescence polarization | Potency, µM (top dose mostly 76.9 µM), for the others: at the top dose activity change, negative = inhibition, usual class: inhibitors | hit rate 0.03% among 75,000 | AID 892; further: on the % scale 0 is the no-effect control and ±100 the full control effect
#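 Fluorescence polarization: 100 nM His-tagged BRCA1 BRCT with 100 nM TAMRA-labelled phospho-BACH1 decapeptide, phosphate buffer pH 7.3 with 150 mM NaCl, DTT, 0.01% Tween 20; 12 min RT. Binding inhibition seen as FP decrease.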
# BRCT PPI green: inhibitors of human BRCA1 BRCT-phosphoprotein interaction (green fluorophore); Potency, µM (series often up to 76.9 µM), inactives show top-dose activity change, negative = inhibition, most hits filed as inhibitors; BRCA1 BRCT-phosphopeptide binding, green fluorescence polarization; P38398; hit rate 0.05% among 75,000; AID 875;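 further: potency means the concentration at half of the fitted maximal effect; plate controls were peptide without protein for full effect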
#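 Compounds were incubated for 12 min at room temperature with a complex of 100 nM fluorescein-tagged pBACH1 decapeptide and 250 nM His-tagged BRCT protein. Buffer was phosphate pH 7.3 with EDTA, DTT and Tween 20. Disruption of binding lowers the polarization signal.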
# TsaE inh: YjeE (TsaE) inhibition, E. coli. P0AF67. purified YjeE enzyme, qHTS inhibition assay. Potency, µM. hit rate 0.05% among 71,000. AID 605
#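 Fluorescence polarization of a BODIPY Texas Red–ADP probe (2 uM) bound to purified YjeE (10 uM) was read after 15 min room-temperature incubation with compounds. Loss of polarization marks inhibitors; ADP serves as titrated control.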
# * = called active by the depositor; i = inactive; ? = inconclusive; . = no result given; [ ] = another dose, or the depositor's remark. Compounds with a hit are over-represented: about 2.4% of the library has one in this group of screens. Unless noted, the call rests on the fitted dose curve; in most records, active means well fitted curve in the direction sought with a large enough effect; inconclusive means small, poorly fitted or top-dose-only effect, or another doubt; inactive means no such curve, though single readings can be large; an effect the other way counts as inactive or inconclusive.
SMILES,Hsp90 Hop PPI,Tau filament bind,DNA Pol III inh,BRCT inh red,BRCT PPI green,TsaE inh
C(CCc1nnc2c(n1)CCCC2)Cc1nnc2c(n1)CCCC2,-5%[11 µM],-2%[11.4 µM],-10%[11.4 µM],0%[15.4 µM],-2%[15.4 µM],i
COc1ccc2nc(N3CCCC3)c(C#N)cc2c1,25µM*,i,-7%,-1%,-11%,i
CCCCn1c(=NC(=O)c2cccnc2)c(C(=O)OCC)cc2c(=O)n3ccccc3nc21,-6%,166%,1%,1%,1%,i
Oc1ccccc1C1=NCCNC(C(F)(F)C(F)F)=C1,-3%,16µM*,-1%,0%,0%,i
O=C1SC(c2ccccc2)=N/C1=C/c1ccco1,-3%,25µM*,1%,-1%,-1%,i
Cc1ccc(-c2noc(CN(C(=O)CCCN3C(=O)c4ccccc4C3=O)C(C)C)n2)cc1,1%,16µM*,0%,0%,-6%,i
COc1ccc2nc(C)cc(Nc3ccc(N4CCOCC4)cc3)c2c1,-12%,5µM*,-22%,0%,1%,i
c1ccc(CNCCN2CCNCC2)nc1,4µM*,-3%,3%,-2%,-4%,i
C[N+](C)(C)CC(=O)N/N=C\c1c(O)ccc2ccccc12,3.2µM*,17%[11.4 µM],-8%[11.4 µM],0%[15.4 µM],3%[15.4 µM],i
COc1ccc(-c2coc3cc(O[C@@H]4O[C@@H](CO)[C@@H](O)[C@@H](O)[C@H]4O)cc(O)c3c2=O)cc1,1%,?,-6%,.,.,i
CC12CC[C@@H]3c4ccc(OP(=O)(O)O)cc4CCC3C1CCC2=O (some centres not stated),-2%[11 µM],9%[11.4 µM],-14%[11.4 µM],-1%[15.4 µM],-1%[15.4 µM],i
CN(C)CCN(C)C(=O)c1ccc(-n2c(=O)c(=O)[nH]c3ccccc32)cc1,.,.,.,-4%,-4%,.
Cc1ccc(-c2cc(C(F)(F)F)n3ncc(C(=O)N4CCN(C)CC4)c3n2)cc1,-3%[11 µM],4µM*,0%[11.4 µM],0%,0%,i
CC(=O)O[C@H](CC(=O)O)C[N+](C)(C)C,-6%,40µM*,-2%,2%,0%,i
Nc1c(C(=O)c2ccc(Br)s2)oc2ccccc12,20%,13µM*,2%,-1%,-1%,i
COc1ccc(-c2csc3c2[N+]2=CCC=C2C3=O)cc1,-11%[11 µM],3.2µM*,-7%[11.4 µM],0%[15.4 µM],-1%[15.4 µM],i
O=C(Nc1cccc(Cl)c1)Nc1ccc2c(c1)OCO2,-13%,13µM*,0%,-1%,1%,i
O=C(CSCc1nc2ccccc2[nH]1)N1CCN(c2ccc(F)cc2)CC1,0%,20µM*,-1%,0%,-2%,i
CC(C)[C@@H](CC(=O)N[C@@H]1CCCC[C@H]1C(=O)N[C@H](CC(=O)N[C@@H](CCC(=O)O)CC(=O)O)Cc1c[nH]c2ccccc12)NC(=O)C[C@H](Cc1c[nH]c2ccccc12)NC(=O)[C@@H]1CNCC[C@H]1N,16µM*,-26%,-4%,.,.,i
CC(=O)c1cccc(NC(=O)Nc2cc3sccc3n2C)c1,-21%,3.2µM*,-6%,-4%,-2%,i
CN(C)CCCO[C@H]1[C@@H]2OC(C)(C)O[C@@H]2O[C@@H]1[C@H](O)CO,-1%[26 µM],6%[25.6 µM],8%[25.6 µM],2%[34.4 µM],0%[34.4 µM],i
O=c1ccn([C@@H]2O[C@@H](COP(=O)(O)OP(=O)(O)O)[C@H](O)[C@@H]2O)c(=O)[nH]1,-9%,-9%,11%,2%,-4%,i
COc1ccc(-c2oc(/N=C/N3CCOCC3)c(C#N)c2-c2ccc(OC)cc2)cc1,-20%,1µM*,-1%,0%,0%,i
COC(=O)c1cn(CCOc2ccccc2)c2ccccc12,25µM*,-8%,3%,-2%,-4%,i
CCOC(=O)c1cccc(NC(=O)c2cnc3ccccc3n2)c1,1%,25µM*,-4%,1%,1%,i
SMILES,Hsp90 Hop PPI,Tau filament bind,DNA Pol III inh,BRCT inh red,BRCT PPI green,TsaE inh
CC(C)C12CN3CC(C(C)C)(CN(C1)C31C(=O)Nc3ccccc31)C2=O (configuration not stated),0%,16µM*,-2%,1%,-2%,i
CCCCn1c(=NC(=O)c2ccco2)c(C(=O)OCC)cc2c(=O)n3ccccc3nc21,-8%,7.9µM*,-8%,0%,-2%,i
CCNc1ncc2nc(-c3ccccc3)c(=O)n(-c3ccc(OC)cc3)c2n1,4µM*,229%,-1%,-1%,5%,i
CC[n+]1ccc(C)c2cc(S(=O)C(F)(F)F)ccc21 (configuration not stated),-7%,6.3µM*,-11%,0%,0%,i
COc1cc(C(Nc2ccccn2)c2ccc3ccc(C)nc3c2O)cc(OC)c1O (configuration not stated),?,13µM*,8%,-1%,-2%,i
c1ccc2cc(NCNc3ccc4ccccc4c3)ccc2c1,?,2.5µM*,-10%[11.4 µM],0%[15.4 µM],0%[15.4 µM],i
CC(=O)c1cccc(NS(=O)(=O)c2cccc(C(=O)O)c2)c1,.,.,.,-1%,0%,.
COc1ccc2c(c1)CCC1C2CC[C@]2(C)[C@H](NCCCCCCN3C(=O)C=CC3=O)CC[C@@H]12 (some centres not stated),-11%,-10%,-4%,2%,-1%,i
CCOC(=O)N1CCC(Nc2c(OCC)c(=O)c2=O)CC1,-2%[2.3 µM],-6%,-10%,0%,-2%,i
Cc1cc(C)nc(SCC(=O)c2cc3ccccc3oc2=O)n1,-6%,-18%,1%,-1%,-1%,i
c1cncc(-c2csc(NCc3ccco3)n2)c1,.,.,.,-1%,-4%,.
CC(C)n1cc(/C=C(\C#N)S(=O)(=O)c2ccccc2)c2ccccc21,24%,7.9µM*,-2%,1%,3%,i
Oc1ccccc1-c1cc(C(F)(F)C(F)F)[nH]n1,-8%[11 µM],-7%[11.4 µM],0%[11.4 µM],0%,-1%,i
COc1ccccc1CNc1nc(-c2ccoc2)nc2ccccc12,-17%,-18%,-4%,2%,1%,i
COc1cc(/C=C\C(=O)CC(=O)/C=C\c2ccc(O)c(OC)c2)ccc1O,-5%,252%,70%,.,.,i
Cc1ccc(-c2nc(=S)c3c(n2Cc2ccco2)CCCC3)cc1,.,.,.,-2%,-2%,.
COc1ccc(-c2nc3cnc(N(C)C)nc3n(C)c2=O)cc1,-3%,181%,-1%,0%,2%,i
Cc1ccc(S(=O)(=O)N[C@H]2COC(=O)C/C=C\[C@H](C)[C@@H](NS(=O)(=O)c3ccc(C)cc3)COC(=O)C/C=C\[C@@H]2C)cc1,.,.,.,1%[15.4 µM],-1%[15.4 µM],.
C[C@@H]1C(=O)N(C)C(=O)c2nc[nH]c21,-2%,-2%,-6%,-3%,-2%,i
O=c1c(-c2cc(F)cc(F)c2)nc2cncnc2n1Cc1ccccc1Cl,-11%,?,-8%,0%,0%,i
